The values that follow come from the supplement of paper PMC7411054.

Conditions in all cases: treatment time: 24 h
Test [1] relates to A549-ACTB-RAB5A. Briefly: lowest phenotypically active concentration; higher = less potent. An outline of the steps:
(§1)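 Fifteen reporter lines derived from A549, HepG2 and WPMY1 cells by gene editing, carrying BFP for segmentation plus GFP and RFP/FusionRed markers, were exposed to 0.3, 1, 3 or 9 µM for 24 h in four wells each and imaged live. Live-cell features from each well were normalised to solvent control wells. A well set counted as deviating when ≥3 of 4 wells lay beyond the 95th percentile of control Euclidean distances, and as reproducible when the median replicate Pearson correlation exceeded the 95th percentile of non-replicates. Phenotypic activity was assigned only when both criteria were met.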

Test [2] relates to A549-CANX-COX4. Described as above. The procedure, abridged:
as §1

Test [3] relates to A549-GM130-SQSTM1. The description is as above. An outline of the steps: as §1
In test [4] the test system is A549-TP53BP1-CLTA. The test is described as above. The procedure, abridged:
as §1

Test [5] deals with A549-TUBA1B-RELA. The test is described as above. The procedure, abridged:
as §1

Test [6] has as its system HepG2-TP53BP1-CLTA. The test is described as above. An outline of the steps:
as §1

In test [7] the test system is A549-ACTB-RAB5A. Briefly: phenotypically active (imaging signature differs from DMSO and reproducible) at any of 0.3-9 uM (binary (1 = active, 0 = inactive)); higher = active. The procedure, abridged: as §1
In test [8] the test system is A549-CANX-COX4. The test is described as above. An outline of the steps: as §1
For test [9], the system named is A549-GM130-SQSTM1. Described as above. An outline of the steps: as §1
The test system of test [10] is A549-TP53BP1-CLTA. The test is described as above. An outline of the steps: as §1
Test [11] deals with A549-TUBA1B-RELA. The test is described as above. The procedure, abridged: as §1
For another test, the system named is HepG2-ACTB-RAB5A. The test is described as above. The procedure, abridged: as §1
The next test has as its system HepG2-CANX-COX4. The test is described as above. The procedure, abridged:
as §1

The subject of the next test is HepG2-GM130-SQSTM1. Described as above. The procedure, abridged:
as §1

Test [12] concerns HepG2-TP53BP1-CLTA. Described as above. The procedure, abridged:
as §1

A further test has as its system HepG2-TUBA1B-RELA. Described as above. An outline of the steps: as §1
The test system of the next test is WPMY1-CANX-COX4. The description is as above. An outline of the steps: as §1
The test system of a further test is WPMY1-GM130-SQSTM1. The test is described as above. An outline of the steps: as §1
The next test concerns WPMY1-TP53BP1-CLTA. Described as above. An outline of the steps:
as §1

The subject of another test is WPMY1-TUBA1B-RELA. The description is as above. An outline of the steps:
as §1

Where a name gives a salt, the structure may show the parent alone.

With `C=CC(=O)Nc1cccc(CN2C(=O)N(c3c(Cl)c(OC)cc(OC)c3Cl)Cc3cnc(NCCCCN(CC)CC)nc32)c1` [FIIN 1 hydrochloride], the “lowest phenotypically active concentration” value is at most 0.3 µM with A549-ACTB-RAB5A [1]; 3 µM in the test on A549-CANX-COX4 [2]; at most 0.3 µM in the test with A549-GM130-SQSTM1 [3]; 3 µM with A549-TP53BP1-CLTA [4]; 1 µM in the test on A549-TUBA1B-RELA [5]; at most 0.3 µM in the test with HepG2-TP53BP1-CLTA [6]. The phenotypically active in the test on A549-ACTB-RAB5A [7], in the test with A549-CANX-COX4 [8], in the test on A549-GM130-SQSTM1 [9], with A549-TP53BP1-CLTA [10], in the test with A549-TUBA1B-RELA [11] and in the test with HepG2-ACTB-RAB5A was 1 (active) each time. Moreover, the phenotypically active in the test on HepG2-CANX-COX4, with HepG2-GM130-SQSTM1, in the test on HepG2-TP53BP1-CLTA [12], in the test with HepG2-TUBA1B-RELA, in the test on WPMY1-CANX-COX4 and in the test on WPMY1-GM130-SQSTM1 was 1 (active) throughout. Further, the phenotypically active in the test on WPMY1-TP53BP1-CLTA and with WPMY1-TUBA1B-RELA was 1 (active) in each case.
`COc1cc2nc(N3CCCN(C)CC3)nc(NC3CCN(Cc4ccccc4)CC3)c2cc1OC`: the “lowest phenotypically active concentration” value is at most 0.3 µM in the test with A549-ACTB-RAB5A [1]; 1 µM with A549-CANX-COX4 [2]; at most 0.3 µM in the test on A549-GM130-SQSTM1 [3]; 1 µM in the test with A549-TP53BP1-CLTA [4]; at most 0.3 µM in the test with A549-TUBA1B-RELA [5]; 1 µM in the test with HepG2-TP53BP1-CLTA [6]. Further, the phenotypically active in the test on A549-ACTB-RAB5A [7], in the test on A549-CANX-COX4 [8], in the test with A549-GM130-SQSTM1 [9], in the test on A549-TP53BP1-CLTA [10], with A549-TUBA1B-RELA [11] and in the test with HepG2-ACTB-RAB5A was 1 (active) in each case. The phenotypically active in the test with HepG2-CANX-COX4, in the test with HepG2-GM130-SQSTM1, with HepG2-TP53BP1-CLTA [12], with HepG2-TUBA1B-RELA, in the test with WPMY1-CANX-COX4 and in the test with WPMY1-GM130-SQSTM1 was 1 (active) each time. Besides, the phenotypically active with WPMY1-TP53BP1-CLTA and in the test on WPMY1-TUBA1B-RELA was 1 (active) in each case.
Turning to `CC(=C/[C@@H](C)C(=O)c1ccc(N(C)C)cc1)/C=C/C(=O)NO` [Trichostatin A], the “lowest phenotypically active concentration” value with A549-ACTB-RAB5A [1], with A549-CANX-COX4 [2], in the test with A549-GM130-SQSTM1 [3], in the test on A549-TP53BP1-CLTA [4], in the test on A549-TUBA1B-RELA [5] and in the test with HepG2-TP53BP1-CLTA [6] was at most 0.3 µM each time. The phenotypically active in the test with A549-ACTB-RAB5A [7], with A549-CANX-COX4 [8], with A549-GM130-SQSTM1 [9], in the test with A549-TP53BP1-CLTA [10], with A549-TUBA1B-RELA [11] and in the test on HepG2-ACTB-RAB5A was 1 (active) each time. Further, the phenotypically active in the test on HepG2-CANX-COX4, with HepG2-GM130-SQSTM1, in the test on HepG2-TP53BP1-CLTA [12], with HepG2-TUBA1B-RELA, with WPMY1-CANX-COX4 and in the test with WPMY1-GM130-SQSTM1 was 1 (active) in each case. Also, the phenotypically active in the test with WPMY1-TP53BP1-CLTA and in the test on WPMY1-TUBA1B-RELA was 1 (active) in each case.
Regarding `Cc1ccc2nc(NCCN)c3ncc(C)n3c2c1`, the “lowest phenotypically active concentration” value with A549-ACTB-RAB5A [1] is 3 µM; in the test with A549-CANX-COX4 [2], 9 µM; in the test with A549-GM130-SQSTM1 [3], 3 µM; with A549-TP53BP1-CLTA [4] it was 3 µM; in the test on A549-TUBA1B-RELA [5] it was 3 µM; in the test with HepG2-TP53BP1-CLTA [6], 3 µM. For the same compound, the phenotypically active with A549-ACTB-RAB5A [7], in the test with A549-CANX-COX4 [8], in the test on A549-GM130-SQSTM1 [9], in the test with A549-TP53BP1-CLTA [10], in the test with A549-TUBA1B-RELA [11] and in the test with HepG2-ACTB-RAB5A was 1 (active) each time. Besides, the phenotypically active with HepG2-CANX-COX4, in the test on HepG2-GM130-SQSTM1, in the test with HepG2-TP53BP1-CLTA [12], with HepG2-TUBA1B-RELA, with WPMY1-CANX-COX4 and in the test on WPMY1-GM130-SQSTM1 was 1 (active) each time. The phenotypically active in the test with WPMY1-TP53BP1-CLTA and in the test on WPMY1-TUBA1B-RELA was 1 (active) throughout.
For `Clc1ccc(N/N=C(\c2ccccc2)c2ccccn2)nc1`, the “lowest phenotypically active concentration” value in the test with A549-ACTB-RAB5A [1] is 1 µM; in the test with A549-CANX-COX4 [2] it was 3 µM; in the test on A549-GM130-SQSTM1 [3] it was at most 0.3 µM; in the test on A549-TP53BP1-CLTA [4], 3 µM; in the test with A549-TUBA1B-RELA [5], at most 0.3 µM; in the test on HepG2-TP53BP1-CLTA [6] it was at most 0.3 µM. Besides, the phenotypically active with A549-ACTB-RAB5A [7], in the test on A549-CANX-COX4 [8], in the test on A549-GM130-SQSTM1 [9], in the test on A549-TP53BP1-CLTA [10], with A549-TUBA1B-RELA [11] and in the test on HepG2-ACTB-RAB5A was 1 (active) in each case. In addition, the phenotypically active in the test with HepG2-CANX-COX4, with HepG2-GM130-SQSTM1, with HepG2-TP53BP1-CLTA [12], with HepG2-TUBA1B-RELA, in the test with WPMY1-CANX-COX4 and in the test on WPMY1-GM130-SQSTM1 was 1 (active) each time. The phenotypically active with WPMY1-TP53BP1-CLTA and with WPMY1-TUBA1B-RELA was 1 (active) each time.
For `Cc1ccc([N+](=O)[O-])cc1S(=O)(=O)N(C)/N=C/c1cnc2ccc(Br)cn12`, the “lowest phenotypically active concentration” value in the test with A549-ACTB-RAB5A [1], in the test on A549-CANX-COX4 [2], in the test with A549-GM130-SQSTM1 [3], in the test on A549-TP53BP1-CLTA [4], with A549-TUBA1B-RELA [5] and in the test with HepG2-TP53BP1-CLTA [6] was at most 0.3 µM throughout. Also, the phenotypically active in the test on A549-ACTB-RAB5A [7], in the test with A549-CANX-COX4 [8], in the test on A549-GM130-SQSTM1 [9], in the test on A549-TP53BP1-CLTA [10], in the test on A549-TUBA1B-RELA [11] and in the test on HepG2-ACTB-RAB5A was 1 (active) throughout. Further, the phenotypically active in the test with HepG2-CANX-COX4, in the test on HepG2-GM130-SQSTM1, in the test on HepG2-TP53BP1-CLTA [12], in the test with HepG2-TUBA1B-RELA, in the test with WPMY1-CANX-COX4 and in the test on WPMY1-GM130-SQSTM1 was 1 (active) each time. Further, the phenotypically active in the test with WPMY1-TP53BP1-CLTA and in the test with WPMY1-TUBA1B-RELA was 1 (active) in each case.
